D2 ag-1 = Beta-Arrestin HTS for Positive Allosteric Modulators of the Human D2 Dopamine Receptor: Agonists; DiscoveRx PathHunter D2 beta-arrestin, luminescence, 90 min; 100% = 57 uM dopamine signal; activation, % (test concentration not listed); 0.084% of 360,000 active; in the data active means activation above about 40%; inconclusive means between about 15% and that limit
Target sequence (P14416 whole entry, looked up): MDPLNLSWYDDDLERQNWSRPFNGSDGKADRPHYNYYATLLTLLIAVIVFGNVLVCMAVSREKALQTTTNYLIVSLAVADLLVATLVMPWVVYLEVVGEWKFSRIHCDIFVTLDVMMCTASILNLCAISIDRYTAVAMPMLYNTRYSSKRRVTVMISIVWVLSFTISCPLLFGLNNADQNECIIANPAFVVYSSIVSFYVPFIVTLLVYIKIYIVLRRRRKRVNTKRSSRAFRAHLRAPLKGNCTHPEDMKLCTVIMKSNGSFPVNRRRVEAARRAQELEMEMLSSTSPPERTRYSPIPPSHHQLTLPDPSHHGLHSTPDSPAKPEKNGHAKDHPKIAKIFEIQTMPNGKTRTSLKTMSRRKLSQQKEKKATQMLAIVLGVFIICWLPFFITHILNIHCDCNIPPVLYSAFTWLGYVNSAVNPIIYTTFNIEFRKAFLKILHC
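DiscoveRx PathHunter D2 beta-arrestin cells (2,100/well) attached overnight, then compound-stimulated 90 min at 37 C in HBSS/10 mM HEPES/0.1% Tween-20 buffer; beta-galactosidase complementation read by luminescence after 1 h at ambient temperature. Dopamine 57 uM final (EC100) as control.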
D2 antag = HTS Assay for Allosteric Antagonists of the Human D2 Dopamine Receptor: Primary Screen for Antagonists; HEK293 TREx D2 cells, calcium flux, dopamine EC80; inhibition, % at 10 µM; 2% of 340,000 active; AID 485344, 2010; D(2) dopamine receptor (Homo sapiens), P14416; in the data active means inhibition above about 30%; inactive means below that, where a call was filed
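Tetracycline-induced HEK293 TREx cells expressing D2 receptor forced-coupled to calcium signalling, loaded with no-wash calcium dye. Compounds added and calcium flux read 180 s, then dopamine added at EC80 and read a further 180 s.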
D2 PAM-1 = Beta-Arrestin HTS for Positive Allosteric Modulators of the Human D2 Dopamine Receptor: Potentiators | D(2) dopamine receptor (Homo sapiens), P14416 | 0.23% of 360,000 active | potentiation, % (test concentration not listed) | AID 624464, 2012 | DiscoveRx D2 beta-arrestin cells, luminescence, 90 min; 100% = 57 uM dopamine signal; in the data active means potentiation above about 50%; inconclusive means mostly about 30% to 49%
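PathHunter D2 cells, attached overnight at 37 deg C, received compound in DMSO plus dopamine at EC20 (50 nM final) for 90 min at 37 deg C. Beta-arrestin recruitment was read as luminescence after 1 h with detection reagent at ambient temperature.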
D2 ag-2 = HTS Assay for Allosteric Agonists of the Human D2 Dopamine Receptor: Primary Screen for Agonists | 0.53% of 340,000 active | HEK293 T-REx D2 cells, calcium flux agonist mode | activation, % at 2 µM | D(2) dopamine receptor (Homo sapiens), P14416;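 active means activation over 3 SD above normal in the single-dose calcium agonist read, cut at about 30% in these data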
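Tetracycline-induced HEK293 T-REx cells with force-coupled D2 receptor, plated overnight at 30 C, loaded with no-wash calcium dye. After a 10 s baseline, compound was pin-added and calcium flux read kinetically for 180 s; calcium rises flagged agonists.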
D2 PAM-2 = HTS Assay for Positive Allosteric Modulators of the Human D2 Dopamine Receptor: Primary Screen for Potentiators. AID 485347, 2010. D(2) dopamine receptor (Homo sapiens), P14416. 0.34% of 340,000 active. HEK293 T-REx D2, calcium flux, EC20 dopamine potentiation. potentiation, % at 10 µM;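 active means potentiation over 3 SD above the plate norm, cut at about 30% in these data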
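Potentiation of an EC20 dopamine calcium response is measured in a force-coupled, tetracycline-inducible Hek293 Trex D2 line. Compound-only kinetic reads over 180 s flag agonists before dopamine addition.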
Large screens that a line does not name were inactive. Hits are enriched below; roughly 2.4% of the tested compounds scored in any of these assays.

CNS(=O)(=O)c1ccc(N=Cc2c(C)[nH]n(-c3ccc(C)cc3C)c2=O)cc1	D2 antag 42.3
CN1CCC(NC(=O)c2cccc(Oc3ccccc3)c2)CC1	D2 antag 69.8
CCCCNC(=S)N(C)/N=C/c1ccc(F)cc1	D2 antag 91
CC(CC(=O)N1CCN(C(=O)c2ccccc2)CC1)c1ccccc1 (stereo not given)	D2 antag 38
Cc1ccc(S(=O)(=O)N(C(=O)c2ccco2)c2cc3sc(=O)oc3c3ccccc23)cc1	D2 ag-1 inconclusive, D2 PAM-1 63
CCOc1cc(/C=N/Nc2nc(-c3cccc(S(=O)(=O)N4CCCC4)c3)cs2)ccc1O	D2 ag-1 inconclusive, D2 PAM-1 119
COc1cc(/C=N/NC(=O)CC2(C)OCCCO2)ccc1OCc1ccc(Cl)cc1Cl	D2 antag 31
CS(=O)(=O)Nc1ccc(S(=O)(=O)N2CCCCCC2)cc1	none
CCCN[C@H]1CCc2nc(N)sc2C1	D2 ag-1 74, D2 PAM-1 80 (no result: D2 antag, D2 ag-2, D2 PAM-2)
COc1cc(C(=O)O/N=C2\C=CC(=O)C(C)=C2)cc(OC)c1OC	none
CCOC(=O)C(Cc1cc(C(C)=O)ccc1OC(C)C)C(=O)OCC	D2 antag 54
COc1ccccc1-n1c(SCC(=O)NC2CCS(=O)(=O)C2)nc2cc([N+](=O)[O-])ccc21 (stereo not given)	none
CCc1ccc(NC(=O)C2CC(=O)N=C(N)S2)cc1 (stereo not given)	none
O=C(c1cc(COc2ccc(F)c(F)c2)on1)N1CCN(C/C=C/c2ccccc2)CC1	none
N#Cc1c(NC(=O)/C=C/c2ccco2)sc2c1CCCC2	D2 antag 57.3
Cc1cc(C)c(NC(=O)Cn2nc(-c3ccncc3)ccc2=O)c(C)c1	none (no result: D2 ag-1, D2 antag, D2 PAM-1)
CCc1ccc(C(=O)c2cn(CC(=O)Nc3cccc(OC)c3)c3cc4c(cc3c2=O)OCO4)cc1	none (no result: D2 ag-1, D2 antag, D2 PAM-1, D2 ag-2)
Cc1ccccc1C(=O)N1CCC(C(=O)N(CC(C)C)c2c(N)n(CC(C)C)c(=O)[nH]c2=O)CC1	none
O=C(O)c1cccc(NC2=C(Cl)C(=O)c3ccccc3C2=O)c1	D2 ag-1 41 (no result: D2 antag, D2 ag-2)
CCc1nc2ccc(C(=O)Nc3ccc(OC)c(OC)c3)cn2c1N(C)CCC(C)C	none (no result: D2 antag, D2 ag-2, D2 PAM-2)
CC(C)(C)NC(=O)c1ccc2c(c1)N(CC(=O)NC1CCCC1)C(=O)C(C)(C)O2	D2 antag 53
CN(C)CCNC(=O)c1coc(=O)c(Br)c1	none
CSc1ccc(-c2nc3ncccn3c2Nc2ccc(C)c(C)c2)cc1	none (no result: D2 ag-1, D2 antag, D2 PAM-1)
C=CCn1c(SCC(=O)Nc2sccc2C#N)nc2sc(C)c(C)c2c1=O	D2 antag 32
S=c1nc(-c2ccccc2)n(CCCN2CCOCC2)c2c1CCCC2	none
Cc1nc2ccccc2n1CC(O)COC1CCCCC1 (stereo not given)	D2 antag 32
Cc1ccc(OCCCCN2CCC(C)CC2)cc1	D2 antag 49
O=[N+]([O-])c1cccc(CN2CCN(c3cccc4[nH]ccc34)CC2)c1	D2 antag 42.1
Cc1ccc2c(c1)NC(=O)C(CC(=O)NCCCN1CCN(c3cc(Cl)ccc3C)CC1)O2 (stereo not given)	D2 antag 53
Cc1cc(C)n(CCCNC(=O)C2CCC(=O)N(CCc3ccc(Cl)cc3)C2)n1 (stereo not given)	none
CN(C(=O)c1ccc(Cl)c([N+](=O)[O-])c1)C1(C)CCS(=O)(=O)C1 (stereo not given)	none
COc1ccccc1N1CCN(Cc2cc(=O)n3ccsc3n2)CC1	D2 PAM-2 40.9
O=C(CSc1nc(O)c(C/C=C/c2ccccc2)c(=O)[nH]1)Nc1cccc(F)c1	none (no result: D2 ag-1, D2 antag, D2 PAM-1)
Cc1ccc(S(=O)(=O)N(C)C)cc1NC(=S)NC(C)CCCC(C)C (stereo not given)	D2 antag 74.9
c1cnc2nc(CSc3ncn[nH]3)cn2c1	none
COc1cc(CN2C[C@@H](CO)O[C@@H](n3cnc4c(N(C)C(C)C)ncnc43)C2)cc(OC)c1OC	none (no result: D2 antag, D2 ag-2, D2 PAM-2)

Screening data (PubChem BioAssay)
